Assay results reported in PubChem BioAssay (NCATS).
Several values for one entry are separate records, joined by “and”; a condition that tells them apart may be missing. Equal entries are not always repeated. Results filed as inconclusive are left out. Activity calls are given as the source filed them. Unless noted, calls follow the shape of the dose curve; as a rule, active = well fitted curve in the direction sought with a large enough effect; inconclusive = small, poorly fitted or top-dose-only effect, or another doubt; inactive = no such curve, though single readings can be large; an effect the other way counts as inactive or inconclusive.

How the values were obtained:
[1] = target: Cellular tumor antigen p53 (Homo sapiens) (UniProt P04637); assay: Primary qHTS for small molecule compounds that upregulate eGFP-tagged delta133p53alpha (in N-terminal) cells. (AID 2060322); settings: NCI-H358 eGFP-delta133p53alpha fluorescence, 24 h; activation: stronger effect = higher value;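 also: cells pre-induced with doxycycline then dosed without doxycycline; 0% = DMSO vehicle and 100% = reference activator; nearly all actives have a fitted effect of over 75% in size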
In short: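 NCI-H358 cells pre-induced 24 h with 10 ng/ml doxycycline for eGFP-delta133p53alpha, plated dox-free and exposed 24 h at 37C to titrated compounds. Fixed, Hoechst-stained; gated GFP peak intensity by laser scanning cytometry, normalized to DMSO (0%) and 57.5 uM 5-azacytidine (100%).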

[2] = target: Cellular tumor antigen p53 (Homo sapiens) (UniProt P04637); assay: Primary qHTS for small molecule compounds that upregulate eGFP-tagged delta133p53alpha (in C-terminal) cells. (AID 2060324); settings: NCI-H358 delta133p53alpha-eGFP (C-terminal tag), GFP fluorescence imaging, 24 h; series mostly up to 57.5 µM;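 also: 0% = DMSO wells and 100% = 57.5 µM 5-azacytidine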
In short: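 Read-out: gated-cell GFP peak intensity (laser scanning cytometer), plate-normalized with DMSO as 0% activity, after 24 h compound exposure at 37C. Cells were C-terminal eGFP-tagged delta133p53alpha NCI-H358, doxycycline-induced (100 ng/ml, 24 h) before plating.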

[3] = target: Aldehyde dehydrogenase, mitochondrial (Homo sapiens) (UniProt P05091); assay: qHTS for Inhibitors of the Aldehyde Dehydrogenase Family (ALDH2) Validation screens (AID 2061302; active = well fitted inhibition curve with a large enough effect; title and protocol of this record describe different tests;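 also: plate controls were DMSO vehicle for no effect and maximal DPI positive control response for full effect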); settings: ALDH inhibition qHTS; series mostly up to 42.6 µM
[4] = target: Retinaldehyde dehydrogenase 3 (Homo sapiens) (UniProt P47895); assay: qHTS for Inhibitors of the Aldehyde Dehydrogenase Family (ALDH1A3) Validation screen (AID 2061312); settings: ALDH1A3 enzyme inhibition qHTS validation, fluorescence; series mostly up to 84.7 µM; also: % is scaled to controls: 0 for no effect and ±100 for the full control effect; nearly all actives have a fitted effect of over 45% in size

Sequence of Cellular tumor antigen p53 (Homo sapiens) (P04637 whole entry, looked up): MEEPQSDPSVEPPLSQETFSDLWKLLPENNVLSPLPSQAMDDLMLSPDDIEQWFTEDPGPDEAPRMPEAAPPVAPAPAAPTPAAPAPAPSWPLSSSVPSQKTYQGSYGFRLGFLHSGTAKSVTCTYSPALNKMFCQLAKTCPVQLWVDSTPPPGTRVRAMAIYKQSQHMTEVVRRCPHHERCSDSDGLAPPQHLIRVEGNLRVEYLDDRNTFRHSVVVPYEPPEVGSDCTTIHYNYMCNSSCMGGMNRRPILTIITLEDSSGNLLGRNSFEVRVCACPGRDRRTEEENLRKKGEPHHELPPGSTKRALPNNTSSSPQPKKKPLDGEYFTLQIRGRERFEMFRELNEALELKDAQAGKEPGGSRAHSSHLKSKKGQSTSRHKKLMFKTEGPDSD

CCOC(=O)C1=C[C@]2(CC)CCCN3CCc4c(n1c1ccccc41)[C@@H]32
inactive: activation [1] 20.9% and -18.2% | Potency [2] | Potency [3] | Potency [4]

CCCCNc1ccc(C(=O)OCCN(C)C)cc1
inactive: activation [1] -9.6% and 10.7% | Potency [2] | Potency [3] | Potency [4]

OC1(c2ccc(Cl)cc2)CCN(Cc2c[nH]c3ccccc23)CC1
inactive: activation [1] -4.41% | Potency [2] | Potency [3] | Potency [4]

CC[N+](C)(C)c1cccc(O)c1
inactive: activation [1] 3.57% | Potency [2] | Potency [3] | Potency [4]

Oc1cc(O)c2c(c1)O[C@H](c1ccc(O)c(O)c1)[C@@H](O)C2
inactive: activation [1] -7.14% | Potency [2] | Potency [3] | Potency [4]

CC(C)(C)NCC(O)COc1cccc2[nH]c(=O)[nH]c12 (centres undefined)
inactive: activation [1] -2.8% | Potency [2] | Potency [3] | Potency [4]

O=c1[nH]c2cc(Cl)ccc2c(O)c1-c1ccc(Oc2ccccc2)cc1
inactive: activation [1] 23.6% | Potency [2] | Potency [3] | Potency [4]

O=C(NCCN1CCOCC1)c1ccc(Cl)cc1
inactive: activation [1] -2.82% and -8.35% | Potency [2] | Potency [3] | Potency [4]

O=C(O)c1cccnc1C(=O)O
inactive: activation [1] -17.2% | Potency [2] | Potency [3] | Potency [4]

Nc1cc(=O)[nH]c(N)n1
inactive: activation [1] -34.3% and -22.6% | Potency [2] | Potency [3] | Potency [4]

C[C@@H](NCCc1ccc(O)cc1)[C@@H](O)c1ccc(O)cc1
inactive: activation [1] -21.6% | Potency [2] | Potency [3] | Potency [4]
